Screens from PubChem.
TDP1 cell noCPT: qHTS for Inhibitors of human tyrosyl-DNA phosphodiesterase 1 (TDP1): qHTS in cells in absence of CPT | DT40 Tdp1-/- hTDP1 cells, no CPT, ATP luminescence, 48 h | Potency, µM (series often up to 46.2 µM), for the others: top-dose activity change, negative = growth inhibition, actives largely listed as inhibitors | 15% of 420,000 active | AID 686978, 2013; also: potency is read from the fitted curve at half-maximal effect; nearly all actives have a fitted effect of over 55% in size
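Readout: luminescence from CellTiter-Glo after 30 min in the dark at RT. Cells: DT40 Tdp1-/- with stable hTDP1, 400/well. Exposure: compounds alone, ≥48 hr, 37 °C.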
HT1080NT lethal: kills 2HG-producing HT-1080-NT fibrosarcoma cells; HT-1080-NT fibrosarcoma viability, CellTiter-Glo ATP luminescence, 48 h; Potency, µM (highest dose often 46.1 µM), for the others: at the highest dose activity, negative = less viability, hits mostly cytotoxic; 1.6% of 360,000 active;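 also: NT is the 2HG producing partner of a matched IDH1 knockdown line; potency is read from the fitted curve at half-maximal effect; 0% = DMSO-treated cells and -100% = media-only wells without cells; nearly all actives have a fitted effect of over 55% in size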
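Luminescent CellTiter-Glo readout after 48 hours of compound exposure at 37 degrees C defined viability of HT-1080-NT cells. Activity was normalized to DMSO wells and cell-free media wells; concentration-response curves were fitted and assigned curve classes.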
IL1B secr inh: blocks inflammasome-driven IL-1 beta release | THP-1 LPS/ATP IL-1B secretion, AlphaLISA, 16 h; active compounds read low | AID 743279 | activity change, % at 57.5 µM | 4.7% of 360,000 active; in the data active = activity change below about -50%; inconclusive = mostly about -30% to -49%
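Secreted IL-1B measured by AlphaLISA bead assay after 16 h compound exposure of THP-1 cells; compounds (final up to 57.5 uM) added 1 h before LPS (250 ng/mL) and ATP (1.25 mM) stimulation; lower signal means less secretion.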
uPA generation: cell surface uPA generation inhibition; Potency, µM (highest dose often 38.3 µM), without a hit: at the highest dose activity change, negative = inhibition, hits mostly inhibitors; 0.31% of 330,000 active; cell surface uPA generation assay, qHTS; AID 540303; active = well fitted inhibition curve with a large enough effect; inconclusive = small, poorly fitted or top-dose-only effect; inactive = no such curve, though single readings can be large or run the other way; tested in mouse RAW 264.7 cells; also: potency is read from the fitted curve at half-maximal effect; nearly all actives have a fitted effect of over 55% in size
HT1080 IDH1KD tx: kills HT-1080 cells with IDH1 knockdown; HT-1080 IDH1 knockdown viability, ATP luminescence, 48 h; Potency, µM (top dose mostly 46.1 µM), for inactives: top-dose activity, negative = toxicity, usual class: cytotoxic; 2% of 360,000 active;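 also: potency is read from the fitted curve at half-maximal effect; 0% = DMSO wells and -100% = cell-free medium wells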
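% activity derives from luminescence (CellTiter-Glo), normalised to DMSO and no-cell wells. HT-1080-IDH1KD cells, 750/well, had 48 h compound exposure at 37 °C.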
DT40 TDP1 CPT: DT40-hTDP1 cell growth loss with CPT; chicken DT40 Tdp1-/-;hTDP1 cells + 20 nM CPT, ATP luminescence, 48 h; Potency, µM (highest dose often 46.2 µM), without a hit: at the top dose activity change, negative = growth inhibition, hits mostly inhibitors; 12% of 420,000 active; AID 686979; also: potency is read from the fitted curve at half-maximal effect; nearly all actives have a fitted effect of over 55% in size
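Chicken DT40 Tdp1-/- cells complemented with human TDP1, 400 cells/well, exposed to compounds plus 20 nM camptothecin for at least 48 h at 37 C; viability read as ATP content by CellTiter-Glo luminescence.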
* = called active by the depositor; ? = inconclusive; nt = not tested or not shown; [ ] = another dose, or the depositor's remark. Hits are enriched below; roughly 19% of the tested compounds scored in any of these assays. Unless noted, calls follow the shape of the dose curve; as a rule, active = well fitted curve in the direction sought with a large enough effect; inconclusive = small, poorly fitted or top-dose-only effect, or another doubt; inactive = no such curve, though single readings can be large; an effect the other way counts as inactive or inconclusive. Unless noted, % is scaled to controls: 0 for no effect and ±100 for the full control effect.

SMILES	TDP1 cell noCPT	HT1080NT lethal	IL1B secr inh	uPA generation	HT1080 IDH1KD tx	DT40 TDP1 CPT
CNc1nc(SCc2ccccc2Cl)nc2c1CCCC2	?	?	-18.4	-10.2%	32.6µM*	?
NS(=O)(=O)c1ccc(N/N=C/c2ccncc2)cc1	-12.6%	8.8%	-0.1	3.0%	5.6%	0.4%
CC(C)(C)c1ccc(S(=O)(=O)N2CCC(O)(c3ccc(Cl)cc3)CC2)cc1	18.4µM*	?	-11.5	-29.4%	-22.0%	?
CCN(C(=O)c1cccnc1SC)C12CC3CC(CC(C3)C1)C2	20.6µM*	-25.2%	17.5	2.5%	?	?
O=C(CCCCCn1c(=O)c2sccc2n(CC(=O)Nc2cc(C(F)(F)F)ccc2Cl)c1=O)NCc1ccccc1Cl	-27.7%	nt	nt	nt	nt	-27.5%
CCCCN(C=O)c1c(CC)nc2c(OCc3ccc(Cl)cc3Cl)cccn12	9.2µM*	?	-18.7	nt	?	20.6µM*
CC(=O)Oc1c(I)cc(I)cc1C(=O)Nc1ccc(Cl)cc1	20.6µM*	20.6µM*	-86.6*	-3.0%	20.6µM*	?
COC(=O)C(C(=O)OC)c1cc2c(cc1CNS(=O)(=O)c1ccc(C)cc1)OCO2	5.2%	1.4%	-0.6	nt	-10.2%	-12.5%
O=C(C[n+]1cccc(Br)c1)c1ccc(I)cc1	-93.7%	nt	nt	nt	nt	2.24µM*
CCCC(=O)N(c1ccc2oc(-c3ccccc3)c(C(=O)OCC)c2c1)S(=O)(=O)c1ccc(C)cc1	5.8µM*	nt	nt	nt	nt	?
O=C(COC(=O)c1cc(Cl)ccc1O)Nc1cc(C(F)(F)F)ccc1N1CCOCC1	-27.7%	0.1%	-8.7	-3.8%	20.9%	-18.3%
CCOC(=O)C1=CCN(S(=O)(=O)c2ccccc2F)C1c1ccc(Cl)c(Cl)c1 (stereo not drawn)	?	?	40.7	nt	?	?
COc1ccc(-n2c(SC3CCOC3=O)nc3ccccc3c2=O)cc1Cl (stereo not drawn)	?	-3.0%	-12.8	-24.5%	2.1%	13µM*
CN(C(=O)Cn1c(=O)n(CCC(=O)NCc2ccc3c(c2)OCO3)c(=O)c2sccc21)c1ccccc1	-1.4%	nt	nt	nt	nt	-16.2%
O=C(CCC1CCCN(C(=O)CCCc2ccccc2)C1)N1CCN(c2ccccn2)CC1 (stereo not drawn)	?	-3.2%	-1.7	10.9%	-12.6%	20.6µM*
COCCn1nnnc1C(C(C)C)N(Cc1cccnc1)Cc1ccccc1Cl (stereo not drawn)	23.1µM*	-9.9%	9.2	2.9%	-12.8%	?
Cn1cccc1C(=O)N1CCC2(CC1)CN(C(=O)Nc1cccc(C#N)c1)C2	?	nt	nt	nt	nt	-6.4%
COc1ccc(C(O)c2ncc(-c3ccc4ccccc4c3)[nH]2)cc1 (stereo not drawn)	-6.8%	?	-17.0	nt	?	6.6%
O=C1NC[C@H](CCCCN2C[C@H](Cc3ccc(O)cc3)N(Cc3ccccc3)C(=O)C2=O)N(CC2CCCCC2)C1=O	-10.5%	0.2%	-0.4	nt	2.5%	-6.0%
O=c1cc(CSc2nc3ccccc3[nH]2)c2ccccc2[nH]1	-7.5%	6.6%	0.9	nt	?	0.4%
O=C(COc1ccccc1Br)N1CCN(c2ccccc2)CC1	-16.7%	9.4%	-10.3	nt	-3.3%	-3.7%
CCC(CC)=NNc1ccc(S(N)(=O)=O)cc1[N+](=O)[O-]	-2.1%	-16.1%	17.5	-2.9%	-15.4%	-5.6%
CC1CCN(c2nn3c(=O)c(C(=O)NCCc4ccc(Cl)cc4)cnc3s2)CC1	-3.4%	nt	nt	nt	nt	?
O=C1/C(=C/c2ccncc2)SC(=S)N1N1CCOCC1	?	-1.0%	-8.1	-6.4%	-13.9%	13µM*
CC(=O)Nc1cc(-c2ccc(F)cc2)cn2c(-c3ccc(S(C)(=O)=O)cc3)cnc12	16.4µM*	-21.5%	0.0	nt	-0.4%	?
SMILES	TDP1 cell noCPT	HT1080NT lethal	IL1B secr inh	uPA generation	HT1080 IDH1KD tx	DT40 TDP1 CPT
O=C(O)C1C2CC(C(Br)C2Br)C1C(=O)O (stereo not drawn)	4.3%	0.0%	8.7	9.0%	2.2%	7.9%
COCCCNC(=S)NNC(=O)C1CC1c1ccc(C(C)(C)C)cc1 (stereo not drawn)	8.2µM*	-14.3%	8.4	-5.7%	-10.7%	11.6µM*
COc1ccc(NC(=O)CN2CCCCCC2)cc1OC	-4.4%	21.2%	11.7	-2.1%	8.8%	9.5%
CCc1nn2c(=O)c(S(=O)(=O)Nc3ccccc3)c(C)nc2s1	-21.4%	15.0%	-4.7	-2.3%	11.0%	-10.1%
Cc1ccc(CNCc2cn[nH]c2-c2ccc(C)cc2)cc1	12.6µM*	nt	nt	nt	nt	7.94µM*
O=C(NCCCN1CCOCC1)c1ccc(Sc2ccc(Br)cc2)c([N+](=O)[O-])c1	10.3µM*	-1.2%	15.8	6.2%	9.7%	6.51µM*
CCN(c1ccccc1)c1nnc(NC(=O)Nc2ccccc2F)s1	2.59µM*	nt	nt	nt	nt	?
CC(C)CC(N)c1csc(Nc2ccc(C(F)(F)F)cn2)n1 (stereo not drawn)	6.51µM*	18.4µM*	-54.0*	nt	?	11.6µM*
CCC(C)NC(=O)c1ccc(CSCc2ccccc2Cl)o1 (stereo not drawn)	?	-2.8%	-19.0	0.1%	-6.5%	?
CN(Cc1nccn1C)C(=O)c1cc(COc2ccc3ncccc3c2)on1	18.4µM*	-14.4%	-3.9	-2.4%	-16.0%	-41.7%
COc1cccc(NC(=O)CSc2nc3c(oc4ccccc43)c(=O)n2Cc2ccco2)c1	9.2µM*	nt	nt	nt	nt	9.2µM*
Cc1cc(C)nc(SCC(=O)N2CCc3ccccc32)n1	-4.1%	5.1%	-8.6	0.0%	5.2%	-15.5%
O=C(Cc1ccccc1F)NNC(=O)c1ccncc1	17.8%	-0.3%	-11.0	5.6%	13.1%	5.3%
